Test results taken from PubChem BioAssay AID1159580 (chemical genetic matrix, 2015).
Among all 5,500 compounds or so, about 2,000 (36%) were called active. Inconclusive results (about 18%) are left out. No stated cut-off is given here; in the data, active means normalized growth mostly below about 0.91 (no sharp cut-off); inconclusive means no clear call, values can overlap the other calls; inactive means mostly above about 0.92. The list shows a part of the results.

Assay: chemical genetic growth profiling, strain panel (AID 1159580);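 further: tested at 20 µM; growth read once vehicle control cultures reached saturation at 30 °C; 1 = growth at the plate median or of vehicle wells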
Conditions: growth OD

Measured: normalized growth

C[C@@H]1C(=O)O[C@H]2[C@H]1CC[C@@]1(C)C=CC(=O)[C@@]3(C)O[C@@]213
inactive: S. cerevisiae deletion strains, locus YKL009W, strain mrt4, stronger effect = lower value 1.03 | S. cerevisiae deletion strains, locus YKL068W, stronger effect = lower value 1.01 | S. cerevisiae deletion strains, locus YKL085W, strain MDH1 (second series), stronger effect = lower value 1.01 | S. cerevisiae deletion strains, locus YKL085W, strain MDH1, stronger effect = lower value 1.01 | S. cerevisiae deletion strains, locus YKL160W, strain elf1, stronger effect = lower value 0.963 | S. cerevisiae deletion strains, locus YKL190W, strain CNB1, stronger effect = lower value 1.01 | S. cerevisiae deletion strains, locus YKR001C, strain vps1, stronger effect = lower value 1 | S. cerevisiae deletion strains, locus YKR026C, strain gcn3, stronger effect = lower value 1.01 | S. cerevisiae deletion strains, locus YKR091W, strain srl3, stronger effect = lower value 1 | S. cerevisiae deletion strains, locus YLL001W, strain dnm1, stronger effect = lower value 1.02 | S. cerevisiae deletion strains, locus YLL026W, stronger effect = lower value 1.01 | S. cerevisiae deletion strains, locus YLL041C, strain sdh2, stronger effect = lower value 1.01 | S. cerevisiae deletion strains, locus YLR027C, strain aat2, stronger effect = lower value 1.02 | S. cerevisiae deletion strains, locus YLR039C, strain RIC1, stronger effect = lower value 0.994 | S. cerevisiae deletion strains, locus YLR058C, strain SHM2, stronger effect = lower value 1.01 | S. cerevisiae deletion strains, locus YLR102C, strain apc9, stronger effect = lower value 1.01 | S. cerevisiae deletion strains, locus YLR113W, strain HOG1, stronger effect = lower value 1.03 | S. cerevisiae deletion strains, locus YLR221C, strain rsa3, stronger effect = lower value 1.01 | S. cerevisiae deletion strains, locus YLR258W, strain gsy2, stronger effect = lower value 1.03 | S. cerevisiae deletion strains, locus YLR262C, strain YPT6 (second series), stronger effect = lower value 0.996 | S. cerevisiae deletion strains, locus YLR262C, strain YPT6, stronger effect = lower value 0.997 | S. cerevisiae deletion strains, locus YLR268W, strain sec22, stronger effect = lower value 1.04 | S. cerevisiae deletion strains, locus YLR320W, strain mms22, stronger effect = lower value 1.03 | S. cerevisiae deletion strains, locus YLR330W, strain CHS5, stronger effect = lower value 1.01 | S. cerevisiae deletion strains, locus YLR342W, strain FKS1 (second series), stronger effect = lower value 1.01 | S. cerevisiae deletion strains, locus YLR342W, strain FKS1, stronger effect = lower value 1.01 | S. cerevisiae deletion strains, locus YLR357W, strain rsc2, stronger effect = lower value 1.02 | S. cerevisiae deletion strains, locus YLR370C, strain arc18, stronger effect = lower value 1.02 | S. cerevisiae deletion strains, locus YLR371W, strain rom2, stronger effect = lower value 1.03 | S. cerevisiae deletion strains, locus YLR384C, strain iki3, stronger effect = lower value 1 | S. cerevisiae deletion strains, locus YLR418C, strain cdc73, stronger effect = lower value 1.05 | S. cerevisiae deletion strains, locus YML016C, strain PPZ1, stronger effect = lower value 1.01 | S. cerevisiae deletion strains, locus YML032C, strain rad52, stronger effect = lower value 1.01 | S. cerevisiae deletion strains, locus YML120C, strain ndi1, stronger effect = lower value 1.03 | S. cerevisiae deletion strains, locus YML124C, strain tub3, stronger effect = lower value 1.02 | S. cerevisiae deletion strains, locus YMR058W, strain fet3, stronger effect = lower value 1.03 | S. cerevisiae deletion strains, locus YMR078C, strain ctf18, stronger effect = lower value 1.02 | S. cerevisiae deletion strains, locus YMR125W, strain sto1, stronger effect = lower value 0.999 | S. cerevisiae deletion strains, locus YMR129W, stronger effect = lower value 1.03 | S. cerevisiae deletion strains, locus YMR205C, strain PFK2, stronger effect = lower value 1.02 | S. cerevisiae deletion strains, locus YMR223W, strain ubp8, stronger effect = lower value 1.01 | S. cerevisiae deletion strains, locus YMR231W, strain pep5, stronger effect = lower value 1.01 | S. cerevisiae deletion strains, locus YMR263W, strain SAP30, stronger effect = lower value 1.02 | S. cerevisiae deletion strains, locus YMR307W, strain GAS1, stronger effect = lower value 1 | S. cerevisiae deletion strains, locus YNL067W, strain RPL9B, stronger effect = lower value 1.02 | S. cerevisiae deletion strains, locus YNL071W, strain lat1, stronger effect = lower value 1 | S. cerevisiae deletion strains, locus YNL128W, strain TEP1, stronger effect = lower value 1.03 | S. cerevisiae deletion strains, locus YNL153C, strain GIM3, stronger effect = lower value 1.02 | S. cerevisiae deletion strains, locus YNL183C, strain NPR1, stronger effect = lower value 0.974 | S. cerevisiae deletion strains, locus YNL209W, strain ssb2, stronger effect = lower value 1.01 | S. cerevisiae deletion strains, locus YNL233W, strain BNI4, stronger effect = lower value 1.03 | S. cerevisiae deletion strains, locus YNL248C, strain rpa49, stronger effect = lower value 1.03 | S. cerevisiae deletion strains, locus YNL250W, strain rad50, stronger effect = lower value 1.03 | S. cerevisiae deletion strains, locus YNL271C, strain bni1, stronger effect = lower value 1.01 | S. cerevisiae deletion strains, locus YNL298W, strain CLA4, stronger effect = lower value 1.01 | S. cerevisiae deletion strains, locus YNL307C, strain MCK1, stronger effect = lower value 1.03 | S. cerevisiae deletion strains, locus YNL322C, strain KRE1 (second series), stronger effect = lower value 1 | S. cerevisiae deletion strains, locus YNL322C, strain KRE1, stronger effect = lower value 1.01 | S. cerevisiae deletion strains, locus YNR049C, strain mso1, stronger effect = lower value 1.04 | S. cerevisiae deletion strains, locus YNR052C, strain pop2, stronger effect = lower value 1.01 | S. cerevisiae deletion strains, locus YOL006C, strain TOP1, stronger effect = lower value 1.04 | S. cerevisiae deletion strains, locus YOL012C, strain htz1 0.788 | S. cerevisiae deletion strains, locus YOL147C, strain pex11, stronger effect = lower value 1.01 | S. cerevisiae deletion strains, locus YOR001W, strain rrp6, stronger effect = lower value 1.05 | S. cerevisiae deletion strains, locus YOR061W, strain CKA2, stronger effect = lower value 1.02 | S. cerevisiae deletion strains, locus YOR069W, strain VPS5, stronger effect = lower value 1.01 | S. cerevisiae deletion strains, locus YOR070C, strain gyp1, stronger effect = lower value 1.01 | S. cerevisiae deletion strains, locus YOR080W, strain dia2, stronger effect = lower value 1 | S. cerevisiae deletion strains, locus YOR083W, strain WHI5, stronger effect = lower value 1 | S. cerevisiae deletion strains, locus YOR106W, strain vam3, stronger effect = lower value 0.999 | S. cerevisiae deletion strains, locus YOR136W, strain idh2, stronger effect = lower value 1.02 | S. cerevisiae deletion strains, locus YOR144C, strain elg1, stronger effect = lower value 1.02 | S. cerevisiae deletion strains, locus YOR184W, strain ser1, stronger effect = lower value 1.03 | S. cerevisiae deletion strains, locus YOR231W, strain MKK1, stronger effect = lower value 1.04 | S. cerevisiae deletion strains, locus YOR265W, strain rbl2, stronger effect = lower value 1.03 | S. cerevisiae deletion strains, locus YOR270C, strain vph1, stronger effect = lower value 1.1 | S. cerevisiae deletion strains, locus YOR290C, strain snf2, stronger effect = lower value 1.02 | S. cerevisiae deletion strains, locus YOR316C, strain cot1, stronger effect = lower value 1.02 | S. cerevisiae deletion strains, locus YPL051W, strain arl3, stronger effect = lower value 1.02 | S. cerevisiae deletion strains, locus YPL055C, strain LGE1, stronger effect = lower value 1.06 | S. cerevisiae deletion strains, locus YPL078C, strain atp4, stronger effect = lower value 1.02 | S. cerevisiae deletion strains, locus YPL106C, strain sse1, stronger effect = lower value 1.01 | S. cerevisiae deletion strains, locus YPL240C, strain hsp82, stronger effect = lower value 1.01 | S. cerevisiae deletion strains, locus YPL241C, strain CIN2, stronger effect = lower value 1 | S. cerevisiae deletion strains, locus YPL256C, strain CLN2, stronger effect = lower value 1.03 | S. cerevisiae deletion strains, locus YPR119W, strain clb2, stronger effect = lower value 1.01 | S. cerevisiae deletion strains, locus YPR141C, strain kar3, stronger effect = lower value 1.02 | S. cerevisiae deletion strains, locus YPR163C, strain tif3, stronger effect = lower value 1.02 | S. cerevisiae deletion strains, locus YPR167C, strain met16, stronger effect = lower value 1.02 | S. cerevisiae deletion strains, strain wtn01, stronger effect = lower value 1.03 | S. cerevisiae strains, strain wild type, stronger effect = lower value 1.02
